This note sets out measurements from article PMC13494018.

Unmarked numbers belong to inactive results. The rule behind the calls is not given here.

The target of the experiment is CD276, Q5ZPR3.
CD276, Q5ZPR3, sequence (Q5ZPR3 whole entry): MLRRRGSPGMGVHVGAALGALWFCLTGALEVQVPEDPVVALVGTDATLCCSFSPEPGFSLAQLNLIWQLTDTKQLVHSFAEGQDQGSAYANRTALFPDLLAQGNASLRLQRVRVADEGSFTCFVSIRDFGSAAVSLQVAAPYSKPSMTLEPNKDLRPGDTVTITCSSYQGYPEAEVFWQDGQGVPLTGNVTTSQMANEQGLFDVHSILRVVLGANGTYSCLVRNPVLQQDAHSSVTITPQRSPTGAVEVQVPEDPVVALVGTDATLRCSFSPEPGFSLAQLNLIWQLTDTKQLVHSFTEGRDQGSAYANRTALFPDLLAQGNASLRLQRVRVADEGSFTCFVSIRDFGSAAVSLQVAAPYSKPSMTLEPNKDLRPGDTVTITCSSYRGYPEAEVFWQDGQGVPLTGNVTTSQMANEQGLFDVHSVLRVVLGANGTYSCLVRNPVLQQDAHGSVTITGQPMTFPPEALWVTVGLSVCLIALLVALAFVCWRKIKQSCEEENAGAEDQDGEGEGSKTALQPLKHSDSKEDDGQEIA

B1: design_488_244881a1-ba0c-4c08-ad9c-1f64cf93580a_2213_dldesign_0_cycle1_af2pred (protein)
chain: AEAQAALIAAKGYYYLAQSYYTHVANNPSLPAEEKKQAAKNAKEAAEKAEEYAKKAGPEAQPYAEKAKKYAEETKKLAEEYA
Regarding B1, the “binding in a display sort” value was “not found”.

B2: design_488_244881a1-ba0c-4c08-ad9c-1f64cf93580a_2397_dldesign_0_cycle1_af2pred (protein)
chain: AVAAAEQRVKEAAAKVAKALADEPFDVIYAAIMKEGEKIGKETGLEKQIKAEAVKEAQAAFVARAKAQIAAA
With B2, the “binding in a display sort” value is “not found”.

B3: design_610_f34cc193-997c-4684-af32-2a8002718429_113_dldesign_0_cycle1_af2pred (protein)
chain: AAAAAAAAEKAAAVAAIKEIAEAAKAHAATVGFRALAASAATVVRLAEQGLWTPEGVKKALEVLKAIYEAELAALKAAAA
As to B3, the “binding in a display sort” value was “not found”.

B4: design_488_244881a1-ba0c-4c08-ad9c-1f64cf93580a_1921_dldesign_0_cycle1_af2pred (protein)
chain: DKATLAAQAQAVVNATKIAVEAAEKAIKEGDKEAAKKAAEGLKQMVEVAEAMAKQLEAAGADQAVIDAVKEAAEAAKKAAEKAEKFA
As to B4, the “binding in a display sort” value was “not found”.

B5: design_488_244881a1-ba0c-4c08-ad9c-1f64cf93580a_1793_dldesign_0_cycle1_af2pred (protein)
chain: EAEELLARARAVEERGAELAAAAEALASVPGAASLKAHVAQALRAAQQAREAVADPEEATRLLRAAEASLRNAELVLEGMKIQAA
On to B5, for which the “binding in a display sort” value is “not found”.

B6: design_488_244881a1-ba0c-4c08-ad9c-1f64cf93580a_2241_dldesign_0_cycle1_af2pred (protein)
chain: GAALLAQAQALMKAANATAAAGDTATAAAAWADAAKKLAELAKEAAKEDPAYAATIQAMADMSKYIAEQAKA
With B6, the “binding in a display sort” value is “not found”.

B7: design_488_244881a1-ba0c-4c08-ad9c-1f64cf93580a_2479_dldesign_0_cycle1_af2pred (protein)
chain: SEEYIKEAEKLLKEAKEVAAVAKASGDPVALRGAAAFADAVKQVALAKAKKASEEVAKKLEEIAKEAEKLAKELRAAAAA
Take B7: the “binding in a display sort” value was “not found”.

B8: design_488_244881a1-ba0c-4c08-ad9c-1f64cf93580a_2117_dldesign_0_cycle1_af2pred (protein)
chain: AAEEFAKKEAEKAAEVAKTGTPEEAKKAATKLAKKVADAFGVGEALRMLAIAMKMVADDPAKVAAMRAAAAEVQRAAL
B8: the “binding in a display sort” value is “not found”.

B9: design_488_244881a1-ba0c-4c08-ad9c-1f64cf93580a_2417_dldesign_0_cycle1_af2pred (protein)
chain: SAALEAAKQAYDDAAKAAEEAAKDPAVAETAAAAKKSLKAFADEMTAFIKASTDEADKQAAADTLKLYAKNITNQLKAAAAAA
Regarding B9, the “binding in a display sort” value is “not found”.

B10: design_488_244881a1-ba0c-4c08-ad9c-1f64cf93580a_2450_dldesign_0_cycle1_af2pred (protein)
chain: AEERERLTEKARLALEAAESLVAEAERTSPERAAALARSALRFAAEAERYAKEAGDEEIAARAREVRARAEAIL
In the case of B10, the “binding in a display sort” value is “binds (active)”.

B11: design_488_244881a1-ba0c-4c08-ad9c-1f64cf93580a_1684_dldesign_0_cycle1_af2pred (protein)
chain: AAATAQAKADAAKAKAAVESGQDTSALATGHLLRAYSLDPAVADATLAELKALAAGRGTAVATQAIANFAAGVA
As for B11, the “binding in a display sort” value is “not found”.

B12: design_610_f34cc193-997c-4684-af32-2a8002718429_112_dldesign_0_cycle1_af2pred (protein)
chain: MEEVKEEVIKVIEEAAAKAKKAIEADPSTAWAHASAAYATASKAIIANAPKLSPEEMTEVGEVFLKNMKELTEHAKAVAAA
As for B12, the “binding in a display sort” value is “not found”.

B13: design_488_244881a1-ba0c-4c08-ad9c-1f64cf93580a_2073_dldesign_0_cycle1_af2pred (protein)
chain: GSMEELKERAKRIFEEANRVLARASRVATANPAALPLASRAIAEAVRAQELANEALKTDPETGKELLERAEEELREARRYLEEAEAA
For B13, the “binding in a display sort” value was “not found”.

B14: design_610_f34cc193-997c-4684-af32-2a8002718429_136_dldesign_0_cycle1_af2pred (protein)
chain: SLNGTAGAGIVELLKALAEAQKWKALDPEFFGAAAKEIAAETAAAAQAAVAGDYEAAIAEVKAGKAVAEKAKKHAAEIA
For the molecule B14, the “binding in a display sort” value is “not found”.

B15: design_488_244881a1-ba0c-4c08-ad9c-1f64cf93580a_2145_dldesign_0_cycle1_af2pred (protein)
chain: MKEEEVEKKIEEAAKIAGITMRVLKKLLPDDPFLATQLAMKVAVELGKKVGELAGSEEVEKRAYEAAIEAMMKAAV
With B15, the “binding in a display sort” value was “not found”.

B16: design_488_244881a1-ba0c-4c08-ad9c-1f64cf93580a_1769_dldesign_0_cycle1_af2pred (protein)
chain: GEEAKKLKEKADELFAKAKAVLEDPTATKEELTEAAIYASEAAVLYLKAAGLASPEEREEYLKKAVEASKIAIELAAKA
B16: the “binding in a display sort” value was “not found”.

B17: design_488_244881a1-ba0c-4c08-ad9c-1f64cf93580a_1954_dldesign_0_cycle1_af2pred (protein)
chain: AAAQEVAQTAAIMDAALIAAKQSPELLKEMMDVAVAHTKASADPAATLAVLKEKAAKIAEEGTPEAAKIAKAAVAEAA
Turning to B17, the “binding in a display sort” value is “not found”.

B18: design_488_244881a1-ba0c-4c08-ad9c-1f64cf93580a_1644_dldesign_0_cycle1_af2pred (protein)
chain: KEAVVREAGEALEELLRYASRIDPAEGARLVAEASRILRQAVLGDEEEAEEARERVERLREEARERAEAA
In the case of B18, the “binding in a display sort” value is “not found”.

B19: design_488_244881a1-ba0c-4c08-ad9c-1f64cf93580a_1807_dldesign_0_cycle1_af2pred (protein)
chain: AEEEESRRRAEGAKAFLDQILAAAQASASNPAALAALAASAEANAKSVAAAASPEYAKEVRDYAAKVVAQINALAA
Take B19: the “binding in a display sort” value is “not found”.
